{
  "source": "PubChem BioAssay AID720649",
  "about": "(The Scripps Research Institute Molecular Screening Center, 2013)",
  "assay": "TO-PRO-1 dye complex inhibitors on d(CAG) DNA, dose response, counter-screen, biochemical, fluorescence, late stage (AID 720649)",
  "conditions": "d(CAG) DNA duplex TO-PRO-1 dye displacement",
  "note": "The list shows a part of the results. The source made the active and inactive calls. The rule behind the calls is not given here.",
  "data": [
    {"smiles": "Cc1noc(NS(=O)(=O)c2ccc(NC(=O)c3oc4ccc(F)cc4c3C)cc2)c1C", "values": [
      {"measurement": "IC50", "value": "4.19 µM (active)"}
    ]}
  ]
}
